This is an account of results in PubChem BioAssay (NCI).

This is part of a sample that, as a whole, favours compounds with a hit. Of some 83,000 tested, about 20% had one in any assay.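 Compound tested at a single concentration for 48 hours in 96-well plates; a percent growth value below 10 was scored as active.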 Values without a mark were called inactive. Calls of active or inactive are those of the source.

This assay deals with HL-60(TB) leukemia. Nature of the assay: NCI-60 one-dose screen, 48 h (100 = growth as untreated, 0 = no growth, -100 = all killed). The conditions noted are these: 10 µM unless noted.
Consider `COc1ccccc1NC(=O)c1ccc(NC(=O)CCl)s1`, for which the growth is -53.8% (active).

For the compound `c1n[nH]cc1-c1nc2ccc3[nH]ncc3c2c2c1CC1(CC2)COC1`, the growth was 29.1%.

Consider `CCN(CC)c1ccnc(CNCCSC(c2ccccc2)(c2ccccc2)c2ccc(OC)cc2)c1`, for which the growth is -34.3% (active).

In the case of `C=CC(=O)Nc1ccc(C(=O)/C=C/c2ccc(N(C)C)cc2)c(O)c1`, the growth was 1.03% (active).

As for `CC1(C)CC[C@]2(C(=O)Nc3ccccc3)CC[C@]3(C)C(=CCC4[C@@]5(C)C[C@@H](O)[C@H](O)[C@@](C)(CO)C5CC[C@]43C)C2C1` (some centres not stated), the growth is 13.1%.

Regarding `C=C1CCC2C3(C)COC(c4c(F)cccc4F)OC3CCC2(C)C1CC(O)C1=CCOC1=O` (configuration not stated), the growth is 81.6%.

`Cc1cccc(-c2nc(Nc3ccccc3C(=O)O)c3ccccc3n2)c1`: the growth was 39.4%.

`CN1C(=O)N(C)C2SC(N/N=C/C=C/c3ccccc3)=NC21` (configuration not stated): the growth was 30.4%.

On to `CN(C)c1nc(NCCNS(=O)(=O)c2ccc(C3=Nc4c(N)nc(N)nc4NC(c4ccc(C(F)(F)F)cc4)C3)cc2)nc(Nc2ccc(F)cc2)n1` (configuration not stated), for which the growth was -13.7% (active).

With `COc1cccc(/C=N/NC(=O)c2ccc3nc(-c4ccc(Cl)cc4)[nH]c3c2)c1O`, the growth is -43.4% (active).

Turning to `COc1ccc(-c2nc3ccc(-c4nnc(SCc5ccccc5)o4)cc3[nH]2)cc1`, the growth was 16.3%.

Regarding `CN1CCN(C(=O)CCN(C(=O)Oc2cc3c(c4ccccc24)[C@H](CCl)CN3C(=O)c2cc3cc(OCCCN4CCC4)ccc3[nH]2)[C@H]2CCSSC2)CC1`, the growth was -56.7% (active).
